From the supplement of paper PMC6607015
Where a name gives a salt, the structure may show the parent alone.

Key:
Settings in all cases: compound concentration in added solution (µM; 5 µl added to 20 µl cells): 10; 18 h
A431 [1] = assay: LBPA endosome anti-LBPA integrated intensity (sum per cell), Z-score; higher = more LBPA staining
Method in brief: (§1)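 HeLa MZ or A431 cells were plated at 3,500 per well in 20 µl over 5 µl of 10 µM compound solution in duplicate 384-well imaging plates and fixed in 4% PFA after 18 h. Staining used the 6C4 anti-LBPA antibody, filipin, propidium iodide and CellTracker green, with four 20× images captured per well. MetaXpress segmentation measured integrated LBPA or filipin intensity per cell, across the whole cell or inside LBPA endosomes, and AcuityXpress normalised these into Z-scores.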

HeLa MZ [2] = assay: as above
Method in brief: as §1

A431 [3] = assay: whole-cell filipin (free cholesterol) integrated intensity, Z-score; higher = more cholesterol staining
Method in brief: as §1

HeLa MZ [4] = assay: as above
Method in brief: as §1

A431 [5] = assay: filipin (cholesterol) integrated intensity within LBPA endosomes, Z-score; higher = more cholesterol in LBPA endosomes
Method in brief: as §1

HeLa MZ [6] = assay: as above
Method in brief: as §1

Structure (SMILES) | LBPA endosome anti-LBPA integrated intensity (z-score) (A431 [1]) | LBPA endosome anti-LBPA integrated intensity (z-score) (HeLa MZ [2]) | whole-cell filipin (z-score) (A431 [3]) | whole-cell filipin (z-score) (HeLa MZ [4]) | filipin (z-score) (A431 [5]) | filipin (z-score) (HeLa MZ [6])
c1cnc(N2CCN(Cc3ccc4c(c3)OCO4)CC2)nc1 [Piribedil hydrochloride] | 0.161 | 1.95 | 0.544 | 1.93 | -0.00283 | 1.55
O=C(Nc1ccccc1)OCC(CN1CCCCC1)OC(=O)Nc1ccccc1 (centres undefined) [Diperodon hydrochloride] | 1.44 | 2.96 | 0.922 | -0.386 | 1.23 | 1.1
CN(C)CCC[C@@]1(c2ccc(F)cc2)OCc2cc(C#N)ccc21 [Escitalopram] | -0.359 | 1.34 | 0.0689 | 0.675 | -0.134 | 0.883
Cn1c(=O)c2c(ncn2CC(=O)O)n(C)c1=O [Acefylline] | -0.332 | 0.383 | -0.237 | -0.0327 | -0.446 | -0.485
CCN(CC)CC#CCOC(=O)C(O)(c1ccccc1)C1CCCCC1 (centres undefined) [Oxybutynin chloride] | 0.579 | 1.7 | 0.833 | 0.613 | 0.892 | 1.15
CC(=O)[C@H]1CC[C@H]2[C@@H]3C=CC4=CC(=O)CC[C@@]4(C)[C@@H]3CC[C@]12C [Dydrogesterone] | 1.19 | 1.12 | 0.649 | 0.0624 | 0.655 | -0.0901
C[C@H](CS)C(=O)N1CCC[C@H]1C(=O)O [Captopril] | -0.394 | -0.389 | -0.482 | 0.478 | -0.442 | -0.261
COC(=O)[C@H]1[C@H]2C[C@@H]3c4[nH]c5cc(OC)ccc5c4CCN3C[C@H]2C[C@@H](OC(=O)c2cc(OC)c(OC)c(OC)c2)[C@@H]1OC [Reserpine] | 3.11 | 2.24 | 2.19 | 1.75 | 2.34 | 1.96
O=C(Cn1ccnc1[N+](=O)[O-])NCCO [Etanidazole] | -0.499 | -0.402 | -0.226 | 0.609 | -0.413 | -0.325
CCC(=O)O[C@@H](O[P@](=O)(CCCCc1ccccc1)CC(=O)N1C[C@H](C2CCCCC2)C[C@H]1C(=O)O)C(C)C [Fosinopril] | -0.177 | -0.153 | -0.025 | 0.0232 | -0.364 | -0.383
Cn1nnc2c(C(N)=O)ncn2c1=O [Temozolomide] | -0.384 | 0.224 | -0.454 | 0.0676 | -0.437 | -0.627
CC(=O)N[C@@H](CC(C)C)C(=O)O [N-Acetyl-L-leucine] | -0.45 | -0.158 | -0.322 | 0.0999 | -0.425 | -0.357
O=C1c2ccccc2S(=O)(=O)N1CCCCN1CCN(c2ncccn2)CC1 [Ipsapirone] | -0.419 | 0.911 | -0.664 | -0.262 | -0.426 | 0.0372
Nc1ccc(S(=O)(=O)Nc2ccccn2)cc1 [Sulfapyridine] | -0.468 | -0.131 | -0.33 | -0.348 | -0.499 | -0.602
O=C(C1CCCCC1)N1CC(=O)N2CCc3ccccc3C2C1 (centres undefined) [Praziquantel] | -0.253 | -0.0737 | -0.0988 | 0.0128 | -0.417 | -0.225
COc1ccc(CCN(C)CCCC(C#N)(c2ccc(OC)c(OC)c2)C(C)C)cc1OC (centres undefined) [Verapamil hydrochloride] | 2.51 | 2.93 | 2.24 | 0.413 | 2.46 | 1.49
CC(C)(C#N)c1cc(Cn2cncn2)cc(C(C)(C)C#N)c1 [Anastrozole] | -0.573 | -1.31 | -0.205 | -0.00341 | -0.428 | -0.659

Structure (SMILES) | LBPA endosome anti-LBPA integrated intensity (z-score) (A431 [1]) | LBPA endosome anti-LBPA integrated intensity (z-score) (HeLa MZ [2]) | whole-cell filipin (z-score) (A431 [3]) | whole-cell filipin (z-score) (HeLa MZ [4]) | filipin (z-score) (A431 [5]) | filipin (z-score) (HeLa MZ [6])
Clc1ccc2c(c1)CCc1cccnc1C2=C1CCNCC1 [Desloratadine] | 3.93 | 2.5 | 1.63 | 0.223 | 2.69 | 2.81
CC(C)NCC(O)COc1cccc2[nH]ccc12 (centres undefined) [Pindolol] | -0.195 | -0.563 | -0.497 | -0.0997 | -0.329 | -0.129
CCOc1nc2cccc(C(=O)O)c2n1Cc1ccc(-c2ccccc2-c2nnn[nH]2)cc1 [Candesartan] | -0.346 | 0.346 | 0.0521 | 0.386 | -0.389 | -0.218
NNc1nncc2ccccc12 [Hydralazine hydrochloride] | -0.438 | -1.11 | -0.55 | -0.572 | -0.474 | -0.461
CCN(CC)CCOC(=O)C(c1ccccc1)C1CCCCC1 (centres undefined) [Drofenine hydrochloride] | 1.02 | 2.6 | 1.05 | 0.772 | 1.02 | 1.12
Cc1cc(-n2c(=O)[nH]c(=O)n(C)c2=O)ccc1Oc1ccc(SC(F)(F)F)cc1 [Toltrazuril] | -0.328 | 0.612 | -0.109 | 0.0439 | -0.337 | -0.457
CC1=C(/C=C/C(C)=C/C=C/C(C)=C/C(=O)O)C(C)(C)CCC1 [Retinoic acid] | -0.177 | -0.508 | -0.103 | -0.698 | -0.286 | -0.43
CC1Cc2ccccc2N1NC(=O)c1ccc(Cl)c(S(N)(=O)=O)c1 (centres undefined) [Indapamide] | -0.302 | 0.5 | -0.729 | -0.419 | -0.453 | -0.438
N[C@H]1CONC1=O [(S)-(-)-Cycloserine] | -0.455 | -0.138 | -0.147 | -0.221 | -0.457 | -0.283
CC[C@H](c1ccc(O)cc1)[C@@H](CC)c1ccc(O)cc1 [Hexestrol] | -0.48 | -0.198 | -0.492 | -0.508 | -0.435 | -0.383
CN(Cc1ccc(C(C)(C)C)cc1)Cc1cccc2ccccc12 [Butenafine Hydrochloride] | -0.698 | -1.43 | -0.644 | -0.481 | -0.512 | -0.793
CC(=O)CC(c1ccccc1)c1c(O)c2ccccc2oc1=O (centres undefined) [Warfarin] | -0.409 | 0.393 | 0.206 | 0.0343 | -0.461 | -0.372
CC(C)[C@H](N)C(=O)OCCOCn1cnc2c(=O)nc(N)[nH]c21 [Valacyclovir hydrochloride] | -0.418 | 0.0601 | -0.723 | -0.237 | -0.459 | -0.357
Oc1ccc(OCc2ccccc2)cc1 [Monobenzone] | -0.343 | 2.16 | 2.23 | 2.56 | -0.548 | -0.736
CN(C)CCCOc1nn(Cc2ccccc2)c2ccccc12 [Benzydamine hydrochloride] | 1.07 | 2.25 | 1.71 | -0.196 | 1.63 | 0.942
CCN(CC)CCNC(=O)c1ccc(N)cc1 [Procainamide hydrochloride] | -0.492 | 0.0584 | -0.628 | 0.713 | -0.428 | -0.159
CC(C)C(=O)Nc1ccc([N+](=O)[O-])c(C(F)(F)F)c1 [Flutamide] | -0.32 | 0.353 | -0.407 | -0.0656 | -0.384 | -0.392
